The values below come from PubChem BioAssay (NCATS).

The nature of assay [1]: qHTS of pediatric cancer cell lines to identify multiple opportunities for drug repurposing: Confirmatory screen for LAN-5 cells (AID 1347113). Further: nearly all actives have a fitted effect of over 65% in size. The essentials: (§1)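 Cells (500-1,000/well) in growth media were settled 5 h at 37 degrees C, then given compounds for 48 h. Viability was read as CellTiter-Glo luminescence. Primary runs used MIPE at 11 points (0.78 nM-46 µM) and NPC at 8 points (0.59 nM-46 µM); follow-ups used 11 points.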
A general note: Quantitative high-throughput screening tests each substance at several concentrations.

Assay [2] can be described thus: qHTS of pediatric cancer cell lines to identify multiple opportunities for drug repurposing: Confirmatory screen for DAOY cells (AID 1347114). Further: nearly all actives have a fitted effect of over 65% in size. The essentials:
(§2)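 Viability measured as metabolically active cells via CellTiter-Glo luminescence following 48 hours of compound exposure, 11-point dilutions in confirmatory testing. 500-1,000 cells/well plated 5 hours before dosing; controls were DMSO and 2.3 µM bortezomib.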

Assay [3] in a line: qHTS of pediatric cancer cell lines to identify multiple opportunities for drug repurposing: Confirmatory screen for NB-EBc1 cells (AID 1347115).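 Further: cells exposed to compound for 48 h before the viability read; nearly all actives have a fitted effect of over 45% in size.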 Further: potency means the concentration at half of the fitted maximal effect. The essentials:
as §1

Assay [4] can be described thus: qHTS of pediatric cancer cell lines to identify multiple opportunities for drug repurposing: Confirmatory screen for SJ-GBM2 cells (AID 1347116). Further: nearly all actives have a fitted effect of over 60% in size. Further: potency means the concentration at half of the fitted maximal effect. An outline of the steps: as §2
Assay [5] in a line: qHTS of pediatric cancer cell lines to identify multiple opportunities for drug repurposing: Confirmatory screen for TC32 cells (AID 1347118).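 Further: cells exposed to compound for 48 h before the read; nearly all actives have a fitted effect of over 65% in size.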 Further: potency means the concentration at half of the fitted maximal effect. An outline of the steps: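 Luminescent CellTiter-Glo read-out of metabolically active TC32 cells after 48 h compound exposure. Primary: MIPE 11-point, 0.78 nM–46 µM; NPC 8-point, 0.59 nM–46 µM. Confirmatory: 11-point dilutions.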
A short description of assay [6]: qHTS of pediatric cancer cell lines to identify multiple opportunities for drug repurposing: Confirmatory screen for MG 63 (6-TG R) cells (AID 1347119). Further: nearly all actives have a fitted effect of over 55% in size. Further: potency means the concentration at half of the fitted maximal effect. The essentials: as §1
Assay [7] can be described thus: qHTS of pediatric cancer cell lines to identify multiple opportunities for drug repurposing: Confirmatory screen for control Hh wild type fibroblast cells (AID 1347121). Further: nearly all actives have a fitted effect of over 70% in size. An outline of the steps: as §1
Assay [8] is described as follows: qHTS of pediatric cancer cell lines to identify multiple opportunities for drug repurposing: Confirmatory screen for RD cells (AID 1347124).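 Further: cells exposed to compound for 48 h before viability readout; nearly all actives have a fitted effect of over 65% in size.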 The essentials:
as §1

The test system of assay [9] is Zika virus NS2B-NS3 protease. Put plainly: Primary screen GU AMC qHTS for Zika virus inhibitors (AID 1347154). Further: nearly all actives have a fitted effect of over 70% in size. The essentials:
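Unlinked Zika NS2B hydrophilic domain/NS3 protease domain noncovalent complex (25 nM final) in 10 mM Tris-HCl pH 8.0, 0.01% Tween 20, with AMC peptide substrate. Fluorescence (ex 340, em 450 nm) change over 15 min, room temperature; percent inhibition fitted to 4-parameter Hill equation.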

The nature of assay [10]: qHTS of pediatric cancer cell lines to identify multiple opportunities for drug repurposing: Confirmatory screen for Rh41 cells (AID 1347123). Further: nearly all actives have a fitted effect of over 60% in size. Further: potency means the concentration at half of the fitted maximal effect. The essentials: as §1
Assay [11] is described as follows: qHTS of pediatric cancer cell lines to identify multiple opportunities for drug repurposing: Confirmatory screen for Rh18 cells (AID 1347125). Further: nearly all actives have a fitted effect of over 55% in size. Further: potency means the concentration at half of the fitted maximal effect. An outline of the steps:
as §1

Assay [12] in a line: qHTS of pediatric cancer cell lines to identify multiple opportunities for drug repurposing: Confirmatory screen for Rh30 cells (AID 1347126). Further: nearly all actives have a fitted effect of over 55% in size. An outline of the steps: as §1
A short description of assay [13]: qHTS of pediatric cancer cell lines to identify multiple opportunities for drug repurposing: Confirmatory screen for SK-N-SH cells (AID 1347129).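 Further: cells exposed to compound for 48 h before viability read; nearly all actives have a fitted effect of over 60% in size.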 Further: potency means the concentration at half of the fitted maximal effect. An outline of the steps: as §1
Assay [14] in a line: qHTS of pediatric cancer cell lines to identify multiple opportunities for drug repurposing: Confirmatory screen for BT-37 cells (AID 1347117). Further: nearly all actives have a fitted effect of over 55% in size. The essentials: as §1
Assay [15] in a line: qHTS of pediatric cancer cell lines to identify multiple opportunities for drug repurposing: Confirmatory screen for Saos-2 cells (AID 1347127). Further: nearly all actives have a fitted effect of over 60% in size. The essentials:
as §1

A short description of assay [16]: qHTS of pediatric cancer cell lines to identify multiple opportunities for drug repurposing: Confirmatory screen for OHS-50 cells (AID 1347128). The essentials:
as §1

Assay [17] concerns Zika virus NS2B-NS3 protease (unlinked). Description: Optimization of GU AMC qHTS for Zika virus inhibitors: Unlinked NS2B-NS3 protease assay (AID 1347151). Further: series mostly up to about 52 µM; nearly all actives have a fitted effect of over 80% in size. The essentials:
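Fluorescence read-out (340 nm ex / 450 nm em) of AMC peptide cleavage, taken immediately and after 15 min at room temperature (~20% conversion). Enzyme was the unlinked NS2B–NS3 complex at 25 nM in Tris pH 8.0 buffer.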

Records with an inconclusive call do not appear. Active and inactive are the calls of the source. The call rests on the fitted dose curve; in most records, active means well fitted curve in the direction sought with a large enough effect; inconclusive means small, poorly fitted or top-dose-only effect, or another doubt; inactive means no such curve, though single readings can be large; an effect the other way counts as inactive or inconclusive.

As to `CN(C)c1ccc(C2Nc3ccc4ccccc4c3C3=C2C(=O)CC(C)(C)C3)cc1Br` (stereo unspecified), the Potency entry in assay [1], in [2], in [7], in assay [8] and in assay [9] was “inactive” throughout. For the same compound, the Potency in [3] was 42.7 µM (active); in [4], 8.27 µM (active); in assay [5], 15.1 µM (active); in [6], 7.59 µM (active).

On to `COc1cc2nccc(Oc3ccc(NC(=O)NC4CC4)c(Cl)c3)c2cc1C(N)=O`, for which the Potency result in assay [2], in [3], in assay [4], in [7], in assay [12] and in assay [13] was “inactive” in each case. In addition, the Potency entry in [9] is “inactive”. Also, the Potency in assay [5] is 14.7 µM (active); in assay [10], 5.85 µM (active); in assay [11], 14.7 µM (active).

For `Cc1c(C)c2c(c(C)c1O)CCC(C)(COc1ccc(CC3SC(=O)NC3=O)cc1)O2` (stereo unspecified), the Potency entry in assay [1], in assay [3], in assay [4], in assay [14], in assay [5] and in [7] was “inactive” in each case. For the same compound, the Potency entry in [10], in assay [8], in assay [12], in assay [15], in [13] and in [9] was “inactive” each time.

As for `NCCCC(N)(C(=O)O)C(F)F` (stereo unspecified), the Potency entry in assay [1], in assay [2], in [3], in [4], in assay [14] and in assay [6] was “inactive” each time. Besides, the Potency entry in [7], in assay [10], in assay [8], in [11], in assay [12] and in [15] was “inactive” each time. For the same compound, the Potency entry in assay [16], in assay [13], in [17] and in [9] was “inactive” in each case.

With `O=C(c1cc(Cc2n[nH]c(=O)c3ccccc23)ccc1F)N1CCN(C(=O)C2CC2)CC1`, the Potency result in assay [3], in assay [4], in [5], in assay [6], in assay [7] and in [8] was “inactive” throughout. The Potency result in [11], in assay [12], in assay [15], in assay [16] and in assay [9] was “inactive” each time. For the same compound, the Potency is 9.27 µM (active) in assay [10] and 14.8 µM (active) in assay [13].

On to `OC(CN1CCC(Cc2ccc(F)cc2)CC1)c1ccc(Cl)cc1` (stereo unspecified), for which the Potency entry in [1], in assay [2], in assay [3], in [4], in [6] and in [7] was “inactive” in each case. Moreover, the Potency result in assay [8], in assay [11], in assay [12], in assay [15], in assay [17] and in [9] was “inactive” in each case.

`CCOc1ccn(-c2ccc(F)cc2)c(=O)c1C(=O)Nc1ccc(Oc2ccnc(N)c2Cl)c(F)c1`: the Potency entry in [1], in assay [2], in assay [3], in assay [7], in assay [8] and in assay [12] was “inactive” throughout. Besides, the Potency result in assay [13] and in assay [9] was “inactive” in each case. The values for the Potency in [4], in assay [5] and in [6] were 14.7 µM (active), 7.37 µM (active) and 10.4 µM (active), respectively.

Consider `CC(C=CC1=C(C)CCCC1(C)C)=CC=CC(C)=CC(=O)O`, for which the Potency result in assay [1], in assay [2], in assay [3], in [4], in [14] and in assay [7] was “inactive” in each case. The Potency result in assay [8], in assay [11], in assay [12], in [16], in assay [13] and in assay [9] was “inactive” in each case. The Potency in [5] is 16.5 µM (active).
